Assay results from PubChem BioAssay AID1970 (National Center for Advancing Translational Sciences (NCATS), 2009).
Records with an inconclusive call do not appear. Active and inactive are the calls of the source. The call rests on the fitted dose curve; in most records, active means well fitted inhibition curve with a large enough effect; inconclusive means small, poorly fitted or top-dose-only effect; inactive means flat fitted curve, though single readings scatter.

What follows are compounds tested against Dual specificity protein kinase CLK4 (Homo sapiens) (UniProt Q9HAZ1) (assay: Confirmation Assay for Inhibitors of CDC-like Kinase 4 (Kinase-Glo Assay)). Details: recombinant Clk4, Kinase-Glo ATP depletion luminescence; series mostly up to 47.7 µM.
Description: NIH Molecular Libraries Probe Production Centers Network [MLPCN] NIH Chemical Genomics Center [NCGC] MLPCN Grant: 1R03MH084827-01 Assay Submitter (PI): Tom Misteli NCGC Assay Overview: Clk4 (Invitrogen, cat# PV3839) was assayed using ATP and the RS repeat peptide (AnaSpec cat # 61722) as substrates. Following the Clk4 reaction, the remaining ATP levels were detected using Promega Kinase-Glo technology wherein the remaining ATP from the kinase reaction is detected using Ultra-Glo luciferase and D-luciferin which generates a bioluminescence signal from the ATP.
NCGC Assay Protocol Summary: Two uL/well of substrate-buffer solution (100 uM RS peptide, 1 uM ATP, 25 mM Tris pH7.5, 10 mM MgCl2, 0.5 mM EGTA, 2.5 mM DTT, 0.01% Triton X-100 final concentration) was dispensed into 1536-well, assay plates (Greiner, solid white medium-binding plates) with Aurora Discovery BioRAPTR Flying Reagent Dispenser (FRD; Beckton-Dickenson). Using a Kalypsys pin tool equipped with a 1536-pin tool, 23 nL of compound solution was transferred to the assay plate. One uL/ well Clk4-buffer solution (25 nM Clk4, 25 mM Tris pH 7.5, 10 mM MgCl2, 0.5 mM EGTA, 2.5 mM DTT, 0.01% Triton X-100, final concentrations) was then added using the FRD yielding a total kinase reaction volume of 3 uL/ well. After 4.5 hours of room temperature incubation, 3 uL Kinase-Glo reagent was added for a final assay volume of 6 uL/ well. Luminescence was detected with the ViewLux plate reader (Perkin Elmer, Waltham, MA) after 5 min incubation using a 5 second exposure time and 2x binning.

Chain of Dual specificity protein kinase CLK4 (Homo sapiens) (Q9HAZ1 whole entry, looked up): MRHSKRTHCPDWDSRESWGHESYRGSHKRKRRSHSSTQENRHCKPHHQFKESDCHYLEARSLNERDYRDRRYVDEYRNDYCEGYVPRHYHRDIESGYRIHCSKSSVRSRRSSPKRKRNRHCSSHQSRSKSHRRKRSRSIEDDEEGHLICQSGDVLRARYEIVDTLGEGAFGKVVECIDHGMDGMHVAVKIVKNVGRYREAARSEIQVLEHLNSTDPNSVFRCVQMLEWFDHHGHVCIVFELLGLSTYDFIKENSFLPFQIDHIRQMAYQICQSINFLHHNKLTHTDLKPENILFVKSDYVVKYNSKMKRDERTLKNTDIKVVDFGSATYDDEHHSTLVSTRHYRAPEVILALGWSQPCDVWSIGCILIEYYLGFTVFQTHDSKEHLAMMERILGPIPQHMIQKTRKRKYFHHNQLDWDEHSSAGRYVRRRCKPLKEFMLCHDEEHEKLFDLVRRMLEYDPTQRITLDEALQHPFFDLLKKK

Potency, active:
Cc1cccc(CNc2ncnc3ccc(-c4ccc5c(c4)OCCO5)cc23)c1 501 nM
Cc1nc(CN(C)c2ncnc3cc(-c4ccc5c(c4)OCO5)ccc23)cs1 5330 nM
c1c[nH]c(CNc2ncnc3ccc(-c4ccc5c(c4)OCO5)cc23)n1 94.7 nM
c1cncc(CNc2ncnc3ccc(-c4cccnc4)cc23)c1 7940 nM
c1csc(CCNc2ncnc3ccc(-c4ccc5c(c4)OCO5)cc23)c1 46.3 nM
Fc1cccc(CNc2ncnc3ccc(-c4ccc5c(c4)OCO5)cc23)c1 100 nM
Cc1cccc(CNc2ncnc3ccc(-c4ccc5c(c4)OCO5)cc23)c1 112 nM
COc1cccc(-c2ccc3ncnc(NCc4cc(C)cs4)c3c2)c1 794 nM
Cc1cccc(CNc2ncnc3ccc(-c4ccccc4Cl)cc23)c1 12600 nM
Cc1nc(CNc2ncnc3ccc(-c4oc(-c5ccccc5)nc4C)cc23)cs1 2320 nM
Cc1cccc(CNc2ncnc3ccc(-c4ccoc4)cc23)c1 199 nM
Cc1occc1-c1ccc2ncnc(NCCc3cnc[nH]3)c2c1 519 nM
CN(Cc1nccs1)c1ncnc2ccc(-c3ccc4c(c3)OCO4)cc12 37.7 nM
c1nc(NCC2CCOC2)c2cc(-c3ccc4c(c3)OCO4)ccc2n1 (stereo not given) 58.2 nM
Fc1c(-c2ccc3ncnc(NCc4cccs4)c3c2)ccc2c1OCO2 65.4 nM
c1nc(NCc2ccc3c(c2)OCO3)c2cc(-c3ccoc3)ccc2n1 631 nM
Cc1cccc(CNc2ncnc3ccc(-c4cccnc4)cc23)c1 3550 nM
c1csc(CNc2ncnc3ccc(-c4ccc5c(c4)OCCO5)cc23)c1 112 nM
CN(Cc1cncn1C)c1ncnc2ccc(-c3ccc4c(c3)OCO4)cc12 292 nM
CCOC(=O)c1ccc(-c2ccc3ncnc(NCc4csc(C)n4)c3c2)o1 654 nM
CCOC(=O)c1ccoc1-c1ccc2ncnc(NCc3ncc[nH]3)c2c1 10400 nM
Cc1csc(CNc2ncnc3ccc(-c4cccnc4)cc23)c1 4470 nM
Cc1nc(CNc2ncnc3ccc(-c4ccoc4C)cc23)cs1 823 nM
Cc1csc(CNc2ncnc3ccc(-c4ccc5c(c4)OCO5)cc23)c1 141 nM
c1cncc(CNc2ncnc3ccc(-c4ccc5c(c4)OCCO5)cc23)c1 447 nM
CN1CCCC1CCNc1ncnc2ccc(-c3ccc4c(c3)OCO4)cc12 (stereo not given) 923 nM
c1csc(CNc2ncnc3ccc(-c4ccc5c(c4)OCO5)cc23)c1 45.8 nM
Cc1nc(CN(C)c2ncnc3ccc(-c4ccc5c(c4)OCO5)cc23)cs1 33.6 nM
Cc1cc(CNc2ncnc3ccc(-c4ccc5c(c4)OCO5)cc23)c(C)o1 119 nM
CCOC(=O)c1ccc(-c2ccc3ncnc(NCc4ncc[nH]4)c3c2)o1 582 nM
Cc1cccc(CNc2ncnc3ccc(-c4cccc(C)c4)cc23)c1 8910 nM
Cc1nc(CNc2ncnc3ccc(-c4ccoc4)cc23)cs1 232 nM
CC(Nc1ncnc2ccc(-c3ccc4c(c3)OCO4)cc12)c1ccco1 (stereo not given) 119 nM
c1nc(N2CCC(N3CCCC3)CC2)c2cc(-c3ccc4c(c3)OCO4)ccc2n1 4630 nM
Cc1nc(C)c(-c2ccc3ncnc(NCCc4cnc[nH]4)c3c2)s1 3680 nM
CN(C)CCNc1ncnc2ccc(-c3ccc4c(c3)OCO4)cc12 463 nM
Cc1nc(C)c(-c2ccc3ncnc(NCc4ncc[nH]4)c3c2)s1 1840 nM
CC(C)(C)CNc1ncnc2ccc(-c3ccc4c(c3)OCO4)cc12 32.4 nM
Fc1cccc(CNc2ncnc3ccc(-c4ccoc4)cc23)c1 3160 nM
CC(c1ccco1)N(C)c1ncnc2ccc(-c3ccc4c(c3)OCO4)cc12 (stereo not given) 67.1 nM
